The text below walks through data of PMC7862700, “An all-to-all approach to the identification of sequence-specific readers for epigenetic DNA modifications on cytosine”.

Experiment in all cases: DAPPL (digital affinity profiling via proximity ligation, sequencing); 10 mM Tris-HCl pH 7.5, 50 mM NaCl, 1 mM DTT, 4% glycerol, room temperature, 30 min; GST-TFs on glutathione beads, 16-mer random dsDNA library, 0.1% formaldehyde crosslink after washing; high values mean tight binding
In one test the target is T1, FLI1 (Homo sapiens, UniProt Q01543 1-452).
T1 sequence: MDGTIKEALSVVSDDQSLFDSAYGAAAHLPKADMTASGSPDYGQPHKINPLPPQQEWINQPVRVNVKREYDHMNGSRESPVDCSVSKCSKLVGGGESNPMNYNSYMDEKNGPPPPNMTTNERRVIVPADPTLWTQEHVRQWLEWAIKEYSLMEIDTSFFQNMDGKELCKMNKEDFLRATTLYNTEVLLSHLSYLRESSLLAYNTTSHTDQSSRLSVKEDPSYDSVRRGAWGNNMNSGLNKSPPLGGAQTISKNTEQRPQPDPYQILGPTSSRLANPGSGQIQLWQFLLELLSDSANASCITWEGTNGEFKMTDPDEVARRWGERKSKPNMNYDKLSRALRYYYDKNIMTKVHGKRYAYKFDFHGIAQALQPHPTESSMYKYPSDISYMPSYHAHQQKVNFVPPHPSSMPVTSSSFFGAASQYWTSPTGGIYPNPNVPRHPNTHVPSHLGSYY
Conditions: protein: recombinant; tags: N-terminal GST; dsDNA, one strand shown. Summed up: (§1)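 Beads coated with glutathione captured GST-fused human transcription factors that had been expressed in yeast, and the factors were then given DNA barcodes and pooled with a tag-only sample. The pools were incubated with 200 nmole of a random double-stranded 16-mer DNA library in Tris/NaCl/DTT/glycerol buffer for 30 min at room temperature, washed, crosslinked with 0.1% formaldehyde and proximity-ligated with BsaI/T4 ligase at 37 °C for 1 h. PCR amplification and Illumina NextSeq500 sequencing came last. Binding signal is each hexamer's read frequency for a factor divided by its frequency for the tag-only sample.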

A further test concerns the target T2, ELK1 (Homo sapiens, UniProt P19419 1-428).
T2 sequence: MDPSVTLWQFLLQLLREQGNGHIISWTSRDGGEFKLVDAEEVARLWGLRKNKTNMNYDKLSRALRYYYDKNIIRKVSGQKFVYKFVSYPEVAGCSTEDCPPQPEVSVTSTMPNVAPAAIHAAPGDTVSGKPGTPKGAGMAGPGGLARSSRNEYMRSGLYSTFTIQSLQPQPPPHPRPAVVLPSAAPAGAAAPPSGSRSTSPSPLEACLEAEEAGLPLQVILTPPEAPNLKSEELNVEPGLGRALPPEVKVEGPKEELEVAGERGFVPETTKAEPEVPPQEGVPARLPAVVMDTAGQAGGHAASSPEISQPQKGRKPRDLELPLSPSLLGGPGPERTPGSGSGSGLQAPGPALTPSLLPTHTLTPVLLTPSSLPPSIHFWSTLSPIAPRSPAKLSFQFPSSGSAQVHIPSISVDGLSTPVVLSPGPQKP
Conditions: protein: recombinant; tags: N-terminal GST; dsDNA, one strand shown. Summed up: as §1

The target in another test is T3, GABPA (Homo sapiens, UniProt Q06546 1-454).
T3 sequence: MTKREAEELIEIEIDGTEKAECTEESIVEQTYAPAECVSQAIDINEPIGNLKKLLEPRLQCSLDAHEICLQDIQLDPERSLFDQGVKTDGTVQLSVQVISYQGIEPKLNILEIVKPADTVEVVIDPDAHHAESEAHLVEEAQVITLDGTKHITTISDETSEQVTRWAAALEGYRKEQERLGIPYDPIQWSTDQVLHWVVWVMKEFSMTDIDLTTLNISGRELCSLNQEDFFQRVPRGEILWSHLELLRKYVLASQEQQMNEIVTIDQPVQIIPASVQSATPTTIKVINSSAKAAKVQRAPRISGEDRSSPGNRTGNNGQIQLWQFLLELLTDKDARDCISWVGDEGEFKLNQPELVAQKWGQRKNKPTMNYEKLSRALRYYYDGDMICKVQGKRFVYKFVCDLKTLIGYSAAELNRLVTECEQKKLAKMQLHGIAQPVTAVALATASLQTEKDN
Conditions: protein: recombinant; tags: N-terminal GST; dsDNA, one strand shown. An outline of the steps: as §1

Another test has as its target T4, ERG (Homo sapiens, UniProt P11308 1-479).
T4 sequence: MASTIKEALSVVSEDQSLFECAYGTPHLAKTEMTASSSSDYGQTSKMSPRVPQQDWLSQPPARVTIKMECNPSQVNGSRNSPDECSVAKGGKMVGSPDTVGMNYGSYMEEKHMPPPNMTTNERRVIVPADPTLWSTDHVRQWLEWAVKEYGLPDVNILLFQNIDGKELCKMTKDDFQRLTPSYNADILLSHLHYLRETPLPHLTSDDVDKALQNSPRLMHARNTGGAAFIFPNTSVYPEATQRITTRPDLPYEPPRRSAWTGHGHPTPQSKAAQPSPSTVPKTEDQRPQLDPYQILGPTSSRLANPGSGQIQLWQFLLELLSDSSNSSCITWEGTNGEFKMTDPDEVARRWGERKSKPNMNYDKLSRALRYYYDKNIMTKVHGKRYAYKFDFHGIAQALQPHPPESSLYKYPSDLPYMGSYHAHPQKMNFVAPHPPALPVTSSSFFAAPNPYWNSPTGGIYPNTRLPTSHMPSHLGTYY
Conditions: protein: recombinant; tags: N-terminal GST; dsDNA, one strand shown. An outline of the steps:
as §1

In the next test the target is ELF1 (Homo sapiens, UniProt P32519 1-619). Conditions: protein: recombinant; tags: N-terminal GST; dsDNA, one strand shown. Summed up:
as §1

The next test deals with T5, EHF (Homo sapiens, UniProt Q9NZC4 1-300).
T5 sequence: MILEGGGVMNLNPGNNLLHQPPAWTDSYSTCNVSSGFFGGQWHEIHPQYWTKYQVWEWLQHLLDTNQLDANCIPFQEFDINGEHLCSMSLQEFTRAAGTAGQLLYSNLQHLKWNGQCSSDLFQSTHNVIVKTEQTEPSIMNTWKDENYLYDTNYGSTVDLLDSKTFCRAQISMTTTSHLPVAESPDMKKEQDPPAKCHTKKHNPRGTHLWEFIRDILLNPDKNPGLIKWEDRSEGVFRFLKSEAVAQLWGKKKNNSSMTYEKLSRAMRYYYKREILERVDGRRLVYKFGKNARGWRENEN
Conditions: protein: recombinant; tags: N-terminal GST; dsDNA, one strand shown. An outline of the steps: as §1

For the next test, the target named is SPI1 (Homo sapiens, UniProt P17947 1-270). Conditions: protein: recombinant; tags: N-terminal GST; dsDNA, one strand shown. An outline of the steps: as §1
The next test has as its target SPIB (Homo sapiens, UniProt Q01892 1-262). Conditions: protein: recombinant; tags: N-terminal GST; dsDNA, one strand shown. Summed up:
as §1

In a further test the target is T6, ELK3 (Homo sapiens, UniProt P41970 1-407).
T6 sequence: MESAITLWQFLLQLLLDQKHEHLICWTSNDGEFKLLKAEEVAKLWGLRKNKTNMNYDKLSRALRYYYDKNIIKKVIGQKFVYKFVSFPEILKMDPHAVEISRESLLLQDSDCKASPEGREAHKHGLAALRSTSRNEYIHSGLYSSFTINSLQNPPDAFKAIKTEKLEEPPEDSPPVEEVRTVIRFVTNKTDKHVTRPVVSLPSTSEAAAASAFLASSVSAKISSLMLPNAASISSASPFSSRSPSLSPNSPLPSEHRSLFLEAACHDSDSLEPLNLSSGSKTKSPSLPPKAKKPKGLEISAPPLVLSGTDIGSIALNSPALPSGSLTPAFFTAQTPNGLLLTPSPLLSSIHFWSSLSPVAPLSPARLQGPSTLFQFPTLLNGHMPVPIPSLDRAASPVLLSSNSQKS
Conditions: protein: recombinant; tags: N-terminal GST; dsDNA, one strand shown. An outline of the steps: as §1

The target in a further test is T7, FEV (Homo sapiens, UniProt Q99581 1-238).
T7 sequence: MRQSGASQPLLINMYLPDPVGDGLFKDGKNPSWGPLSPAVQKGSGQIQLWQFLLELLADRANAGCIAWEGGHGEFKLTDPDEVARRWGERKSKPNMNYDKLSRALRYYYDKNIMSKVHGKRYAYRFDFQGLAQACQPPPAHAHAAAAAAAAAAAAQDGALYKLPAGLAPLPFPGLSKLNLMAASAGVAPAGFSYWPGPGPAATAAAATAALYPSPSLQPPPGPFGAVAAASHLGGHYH
Conditions: protein: recombinant; tags: N-terminal GST; dsDNA, one strand shown. An outline of the steps: as §1

The target in another test is ETV5 (Homo sapiens, UniProt P41161 1-510). Conditions: protein: recombinant; tags: N-terminal GST; dsDNA, one strand shown. An outline of the steps:
as §1

The next test addresses HSF1 (Homo sapiens, UniProt Q00613 1-529). Conditions: protein: recombinant; tags: N-terminal GST; chain copies: 3; dsDNA, one strand shown. An outline of the steps:
as §1

In a further test the target is T8, SPIC (Homo sapiens, UniProt Q8N5J4 1-248).
T8 sequence: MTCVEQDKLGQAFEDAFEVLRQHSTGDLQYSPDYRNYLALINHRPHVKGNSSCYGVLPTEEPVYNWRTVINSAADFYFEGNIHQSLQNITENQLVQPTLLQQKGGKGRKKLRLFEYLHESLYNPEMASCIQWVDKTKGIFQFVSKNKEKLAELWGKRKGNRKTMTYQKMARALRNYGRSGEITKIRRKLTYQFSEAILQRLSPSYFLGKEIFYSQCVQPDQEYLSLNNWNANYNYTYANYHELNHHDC
Conditions: protein: recombinant; tags: N-terminal GST; dsDNA, one strand shown. Summed up:
as §1

The target in the next test is ELF4 (Homo sapiens, UniProt Q99607 1-663). Conditions: protein: recombinant; tags: N-terminal GST; dsDNA, one strand shown. An outline of the steps: as §1
Sequence of ELF4 (Q99607 whole entry): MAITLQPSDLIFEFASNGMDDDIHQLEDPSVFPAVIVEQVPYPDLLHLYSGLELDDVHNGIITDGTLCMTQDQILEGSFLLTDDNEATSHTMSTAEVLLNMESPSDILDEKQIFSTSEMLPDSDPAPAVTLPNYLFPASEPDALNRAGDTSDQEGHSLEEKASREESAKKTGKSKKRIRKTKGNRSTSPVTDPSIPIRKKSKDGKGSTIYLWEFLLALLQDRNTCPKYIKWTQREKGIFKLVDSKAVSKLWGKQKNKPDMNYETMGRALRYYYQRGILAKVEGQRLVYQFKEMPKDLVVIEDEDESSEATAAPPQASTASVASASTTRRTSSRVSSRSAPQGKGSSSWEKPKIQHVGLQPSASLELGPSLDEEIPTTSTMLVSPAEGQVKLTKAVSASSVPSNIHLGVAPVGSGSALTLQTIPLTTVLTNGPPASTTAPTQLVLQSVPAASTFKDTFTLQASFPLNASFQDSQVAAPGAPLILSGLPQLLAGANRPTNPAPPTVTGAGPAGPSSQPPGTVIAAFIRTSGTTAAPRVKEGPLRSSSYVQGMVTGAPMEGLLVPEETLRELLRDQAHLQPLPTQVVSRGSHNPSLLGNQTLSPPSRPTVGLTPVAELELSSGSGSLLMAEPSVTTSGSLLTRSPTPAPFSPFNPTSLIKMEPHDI
For the next test, the target named is T9, ETV2 (Homo sapiens, UniProt O00321 1-342).
T9 sequence: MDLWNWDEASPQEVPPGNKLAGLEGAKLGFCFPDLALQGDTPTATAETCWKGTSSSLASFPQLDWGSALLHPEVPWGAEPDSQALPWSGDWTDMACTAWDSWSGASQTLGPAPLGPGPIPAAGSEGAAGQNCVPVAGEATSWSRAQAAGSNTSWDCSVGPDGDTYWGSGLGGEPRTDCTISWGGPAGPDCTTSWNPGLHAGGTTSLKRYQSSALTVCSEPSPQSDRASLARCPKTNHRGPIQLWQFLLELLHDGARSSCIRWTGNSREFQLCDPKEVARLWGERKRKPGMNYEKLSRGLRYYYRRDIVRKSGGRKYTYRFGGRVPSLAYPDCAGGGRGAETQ
Conditions: protein: recombinant; tags: N-terminal GST; dsDNA, one strand shown. Summed up: as §1

The target of another test is T10, ELF3 (Homo sapiens, UniProt P78545 1-371).
T10 sequence: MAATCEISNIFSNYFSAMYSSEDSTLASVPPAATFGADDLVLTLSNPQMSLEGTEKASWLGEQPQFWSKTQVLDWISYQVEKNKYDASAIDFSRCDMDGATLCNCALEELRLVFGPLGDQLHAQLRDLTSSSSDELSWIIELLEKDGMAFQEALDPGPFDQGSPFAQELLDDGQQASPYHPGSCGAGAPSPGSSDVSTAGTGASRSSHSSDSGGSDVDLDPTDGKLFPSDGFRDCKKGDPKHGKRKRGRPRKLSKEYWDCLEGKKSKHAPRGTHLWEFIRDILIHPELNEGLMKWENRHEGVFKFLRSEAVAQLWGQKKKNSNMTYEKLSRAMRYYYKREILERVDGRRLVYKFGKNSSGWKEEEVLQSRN
Conditions: protein: recombinant; tags: N-terminal GST; dsDNA, one strand shown. An outline of the steps:
as §1

The target of another test is CRX (Homo sapiens, UniProt O43186 1-299). Conditions: protein: recombinant; tags: N-terminal GST; dsDNA, one strand shown. An outline of the steps:
as §1

The next test addresses ETV1 (Homo sapiens, UniProt P50549 1-477). Conditions: protein: recombinant; tags: N-terminal GST; dsDNA, one strand shown. An outline of the steps:
as §1

Sequence of ELF1 (P32519 whole entry): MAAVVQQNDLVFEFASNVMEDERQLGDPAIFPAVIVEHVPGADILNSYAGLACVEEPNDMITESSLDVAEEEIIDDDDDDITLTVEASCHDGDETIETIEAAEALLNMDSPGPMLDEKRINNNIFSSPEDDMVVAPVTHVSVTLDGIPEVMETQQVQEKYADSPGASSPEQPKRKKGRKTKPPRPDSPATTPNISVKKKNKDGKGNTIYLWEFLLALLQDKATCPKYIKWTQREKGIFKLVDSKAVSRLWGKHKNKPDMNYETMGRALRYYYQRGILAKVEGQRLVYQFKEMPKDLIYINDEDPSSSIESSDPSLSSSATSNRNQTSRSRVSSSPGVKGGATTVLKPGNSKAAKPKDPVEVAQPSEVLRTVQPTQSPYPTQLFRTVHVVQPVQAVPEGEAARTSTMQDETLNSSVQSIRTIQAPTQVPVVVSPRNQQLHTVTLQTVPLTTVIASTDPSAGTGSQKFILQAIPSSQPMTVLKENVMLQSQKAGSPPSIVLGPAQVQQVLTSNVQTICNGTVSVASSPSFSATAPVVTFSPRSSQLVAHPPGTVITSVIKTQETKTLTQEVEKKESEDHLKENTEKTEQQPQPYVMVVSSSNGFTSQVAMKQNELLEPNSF
Sequence of CRX (O43186 whole entry): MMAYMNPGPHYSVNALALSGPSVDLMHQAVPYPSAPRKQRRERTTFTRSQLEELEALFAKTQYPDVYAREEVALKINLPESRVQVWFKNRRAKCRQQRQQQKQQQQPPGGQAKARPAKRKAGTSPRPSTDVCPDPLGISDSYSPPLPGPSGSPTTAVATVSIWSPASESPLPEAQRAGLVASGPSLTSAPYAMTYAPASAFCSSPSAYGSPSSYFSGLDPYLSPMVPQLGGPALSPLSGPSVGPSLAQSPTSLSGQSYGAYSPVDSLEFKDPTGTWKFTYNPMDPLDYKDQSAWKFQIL
Sequence of ETV5 (P41161 whole entry): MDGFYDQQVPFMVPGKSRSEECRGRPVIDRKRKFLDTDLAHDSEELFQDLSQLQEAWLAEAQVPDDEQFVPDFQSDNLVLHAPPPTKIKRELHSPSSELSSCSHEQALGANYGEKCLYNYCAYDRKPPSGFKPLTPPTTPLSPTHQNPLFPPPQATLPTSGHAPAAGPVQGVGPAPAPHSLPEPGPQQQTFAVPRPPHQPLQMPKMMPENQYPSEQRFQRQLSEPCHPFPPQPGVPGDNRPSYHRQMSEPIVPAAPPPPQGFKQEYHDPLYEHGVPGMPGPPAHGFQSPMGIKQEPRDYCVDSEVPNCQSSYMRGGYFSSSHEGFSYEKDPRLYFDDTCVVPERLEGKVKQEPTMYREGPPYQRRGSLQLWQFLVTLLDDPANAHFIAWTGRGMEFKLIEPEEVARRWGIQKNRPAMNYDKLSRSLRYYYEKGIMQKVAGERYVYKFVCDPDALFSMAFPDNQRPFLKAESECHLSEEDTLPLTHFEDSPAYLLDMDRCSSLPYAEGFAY
Sequence of ETV1 (P50549 whole entry): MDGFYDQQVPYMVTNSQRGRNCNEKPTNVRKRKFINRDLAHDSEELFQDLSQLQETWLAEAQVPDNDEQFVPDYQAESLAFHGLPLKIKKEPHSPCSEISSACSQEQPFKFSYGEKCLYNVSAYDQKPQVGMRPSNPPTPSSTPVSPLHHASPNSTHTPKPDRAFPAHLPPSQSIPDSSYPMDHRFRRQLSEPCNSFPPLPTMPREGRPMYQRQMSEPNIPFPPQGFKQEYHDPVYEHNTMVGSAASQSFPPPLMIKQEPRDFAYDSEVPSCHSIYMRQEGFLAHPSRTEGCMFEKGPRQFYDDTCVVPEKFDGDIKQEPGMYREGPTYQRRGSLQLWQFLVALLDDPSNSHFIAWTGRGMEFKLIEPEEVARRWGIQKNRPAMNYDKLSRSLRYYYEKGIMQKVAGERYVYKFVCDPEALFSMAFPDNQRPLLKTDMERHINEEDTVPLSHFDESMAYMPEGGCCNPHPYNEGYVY
Sequence of SPIB (Q01892 whole entry): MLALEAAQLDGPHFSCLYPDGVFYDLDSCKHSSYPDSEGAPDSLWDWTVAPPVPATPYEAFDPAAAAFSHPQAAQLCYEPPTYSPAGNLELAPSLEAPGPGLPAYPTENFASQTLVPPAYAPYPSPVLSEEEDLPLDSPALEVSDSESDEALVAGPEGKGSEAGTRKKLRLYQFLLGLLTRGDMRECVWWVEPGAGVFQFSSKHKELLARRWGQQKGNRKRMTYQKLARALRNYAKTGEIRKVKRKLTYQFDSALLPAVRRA
Sequence of HSF1 (Q00613 whole entry): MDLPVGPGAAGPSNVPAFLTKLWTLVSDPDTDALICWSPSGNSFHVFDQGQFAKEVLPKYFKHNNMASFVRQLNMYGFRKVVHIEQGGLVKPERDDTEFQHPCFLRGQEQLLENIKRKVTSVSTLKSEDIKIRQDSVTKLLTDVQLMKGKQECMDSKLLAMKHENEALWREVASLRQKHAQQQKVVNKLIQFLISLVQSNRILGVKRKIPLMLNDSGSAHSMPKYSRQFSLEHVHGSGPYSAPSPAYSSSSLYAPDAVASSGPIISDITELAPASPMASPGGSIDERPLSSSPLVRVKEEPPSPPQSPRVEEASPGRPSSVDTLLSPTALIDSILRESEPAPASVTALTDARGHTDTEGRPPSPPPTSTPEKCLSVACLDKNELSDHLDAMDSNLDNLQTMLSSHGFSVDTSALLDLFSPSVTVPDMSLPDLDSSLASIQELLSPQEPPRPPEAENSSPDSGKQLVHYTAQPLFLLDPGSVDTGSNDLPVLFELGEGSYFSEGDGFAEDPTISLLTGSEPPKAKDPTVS

Consider ATCAAT, for which the binding signal was 1.12 fold enrichment (6-mer frequency, TF over GST control) with FLI1; 1.01 fold enrichment (6-mer frequency, TF over GST control) in the test with ELK1; 1.16 fold enrichment (6-mer frequency, TF over GST control) with GABPA; 1.04 fold enrichment (6-mer frequency, TF over GST control) with ERG; 1.15 fold enrichment (6-mer frequency, TF over GST control) with ELF1; 1.02 fold enrichment (6-mer frequency, TF over GST control) with EHF. The binding signal in the test with SPI1 is 1.06 fold enrichment (6-mer frequency, TF over GST control); with SPIB it was 1.07 fold enrichment (6-mer frequency, TF over GST control); with ELK3 it was 1.06 fold enrichment (6-mer frequency, TF over GST control); with FEV, 1.05 fold enrichment (6-mer frequency, TF over GST control); with ETV5, 1.1 fold enrichment (6-mer frequency, TF over GST control); in the test with HSF1, 1.14 fold enrichment (6-mer frequency, TF over GST control). The binding signal with SPIC was 1.06 fold enrichment (6-mer frequency, TF over GST control); in the test with ELF4 it was 1.1 fold enrichment (6-mer frequency, TF over GST control); with ETV2, 1.16 fold enrichment (6-mer frequency, TF over GST control); in the test with ELF3, 1.12 fold enrichment (6-mer frequency, TF over GST control); with CRX it was 1.32 fold enrichment (6-mer frequency, TF over GST control); with ETV1, 1.06 fold enrichment (6-mer frequency, TF over GST control).

With CGAGCT, the binding signal with FLI1 was 1.02 fold enrichment (6-mer frequency, TF over GST control); with ELK1, 1.02 fold enrichment (6-mer frequency, TF over GST control); in the test with GABPA, 1.09 fold enrichment (6-mer frequency, TF over GST control); with ERG, 1.04 fold enrichment (6-mer frequency, TF over GST control); with ELF1 it was 1.06 fold enrichment (6-mer frequency, TF over GST control); with EHF, 1.13 fold enrichment (6-mer frequency, TF over GST control). Besides, the binding signal in the test with SPI1 was 1.03 fold enrichment (6-mer frequency, TF over GST control); with SPIB it was 1.04 fold enrichment (6-mer frequency, TF over GST control); with ELK3, 1.06 fold enrichment (6-mer frequency, TF over GST control); in the test with FEV it was 1.03 fold enrichment (6-mer frequency, TF over GST control); with ETV5, 1.01 fold enrichment (6-mer frequency, TF over GST control); in the test with HSF1, 1.24 fold enrichment (6-mer frequency, TF over GST control). Besides, the binding signal in the test with SPIC was 1.25 fold enrichment (6-mer frequency, TF over GST control); with ELF4, 1.07 fold enrichment (6-mer frequency, TF over GST control); with ETV2, 1.05 fold enrichment (6-mer frequency, TF over GST control); in the test with CRX it was 1.04 fold enrichment (6-mer frequency, TF over GST control); in the test with ETV1, 1.15 fold enrichment (6-mer frequency, TF over GST control).
